Sampled rows, rich in hits. Any-hit rate of the full collection: about 28%.
CYP2C19 inh: blocks human cytochrome P450 2C19 | CYP2C19 Supersomes, luciferin-H EGE luminescence, 30 min | inhibition, % at 5 µM | 96,000 tested, 21% active;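 active means CYP2C19 inhibition above a set limit at 5 µM in the primary screen, cut at about 50% in these data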
CYP2C19 act: cytochrome P450 2C19 (human) activation; P33261; recombinant CYP2C19, luciferin-H EGE luminescence; stronger effect = higher value; 0 = fully inhibited enzyme, 1 = untreated enzyme; activation factor at 5 µM; 96,000 tested, under 10 active; AID 1025;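 active means activation factor of at least 2 at 5 µM in the primary screen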
CYP2C9 inhib: blocks human cytochrome P450 2C9; P11712; CYP2C9 Supersomes, luciferin-H conversion, luminescence; inhibition, % at 5 µM; 96,000 tested, 20% active; AID 777;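 active means blocking of liver enzyme CYP2C9 beyond about 50% at 5 µM, limit read from the data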
DAT uptake mod: changed human dopamine transporter uptake under cocaine IC80; Q01959; LLC-PK1 hDAT cells, [14C]-dopamine uptake with cocaine IC80; actives deviate in either direction; B-score at 10 µM; 110,000 tested, 1.3% active;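 active means Z score or B-score, a plate-position-corrected score, falls beyond the plate's 99.7% confidence bounds, in either direction; inactive means both scores lie inside the 99.7% bounds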
CYP2C9 activ: CYP2C9 (human) activation | recombinant CYP2C9, luciferin-H conversion, luminescence; stronger effect = higher value; factor 1 = untreated enzyme, 0 = blocked | activation factor at 5 µM | 96,000 tested, 1.4% active;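 active means activation factor of 2 or more for CYP2C9 at a 5 µM dose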
D1 allo mod: allosteric modulators of human D1 dopamine receptor; P21728; HEK293 D1, CRE-luciferase, dopamine EC30 potentiation; actives deviate in either direction; B-score at 10 µM; 58,000 tested, 5.9% active; AID 641;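 active means luminescence count or its row- and column-corrected plate score outside the 99.7% band of the plate's sample wells, on either side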
Target sequence (P21728 whole entry, looked up): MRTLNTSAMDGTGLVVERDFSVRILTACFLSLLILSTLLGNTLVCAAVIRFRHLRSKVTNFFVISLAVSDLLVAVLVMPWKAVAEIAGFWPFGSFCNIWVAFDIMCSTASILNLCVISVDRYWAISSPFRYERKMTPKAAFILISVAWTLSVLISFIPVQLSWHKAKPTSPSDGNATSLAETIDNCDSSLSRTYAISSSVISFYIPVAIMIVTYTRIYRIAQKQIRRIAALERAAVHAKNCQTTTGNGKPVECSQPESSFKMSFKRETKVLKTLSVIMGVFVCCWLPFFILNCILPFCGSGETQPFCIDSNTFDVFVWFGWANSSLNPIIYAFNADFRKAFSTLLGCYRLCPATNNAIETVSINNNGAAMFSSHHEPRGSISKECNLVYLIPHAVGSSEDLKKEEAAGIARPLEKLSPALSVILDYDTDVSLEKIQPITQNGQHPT
A number is an active result; . = inactive; / = no result shown.

SMILES	CYP2C19 inh	CYP2C19 act	CYP2C9 inhib	DAT uptake mod	CYP2C9 activ	D1 allo mod
CCOc1cc(-c2c(C#N)c(N)nc3c2CCCC3)ccc1O	60.7	.	.	.	.	.
CCC(C)(c1ccc(C=O)s1)c1ccc(C=O)s1	.	.	51.7	.	.	/
FC(F)(F)c1nnc2ccc(NCn3nnc4ccccc43)nn12	.	.	68	.	.	.
Cc1cccc(NC(=O)Cc2coc3ccc4ccccc4c23)n1	88	.	.	.	2.3	/
CC(C)C1S/C(=N/N=C/c2cccs2)NC1=O (stereo not drawn)	.	.	.	/	.	/
CCn1[nH]c(=O)c(=Nc2c(C)n(C)n(-c3ccccc3)c2=O)cc1-c1ccc(Cl)cc1	.	.	.	.	.	.
CCOC(=O)N1CCC(NC(=O)c2cn(-c3ccc(OC)cc3)c(=O)c3ccccc23)CC1	90.9	.	90.5	2.23	.	.
CCOC(=O)N1CCC(NC(=O)c2cccn3c(=O)c4cc(Br)ccc4nc23)CC1	63.7	.	86.0	.	.	.
Cc1ccc(N2C(N)=C(C#N)C(c3cccnc3)C3=C2CC(C)(C)CC3=O)cc1 (stereo not drawn)	.	.	51.9	.	.	.
S=c1[nH]ncn1/N=C/c1ccccn1	.	.	.	.	.	/
COc1cc(C(=O)Oc2ccccc2N)cc(OC)c1OC	.	.	68	.	.	.
O=C(COC(=O)CCC(=O)c1ccc2c(c1)OCCO2)NCc1ccc2c(c1)OCO2	.	.	81	.	.	.
COc1ccc2c(c1OC)C(=O)OC2CC(=O)c1ccc(O)cc1 (stereo not drawn)	71.8	.	.	/	.	.
CCN1C(=O)N[C@@H](c2ccc(Br)cc2)C(C(=O)OC)=C1C	/	/	/	.	/	/
COc1ccc(Nc2ncc3c(n2)CC(c2ccccc2)CC3=O)cc1 (stereo not drawn)	.	.	.	.	.	9.8
CC(C)c1ccccc1-n1c(SCC(=O)N2CCN(c3ccccc3)CC2)nnc1-c1cccnc1	55	.	56	.	.	/
O=C(NCCc1csc(-c2ccccc2)n1)c1ccc(Br)o1	100	.	61	.	.	/
CCOC(=O)C(C)n1nc(/C=C/c2ccccc2)ccc1=O (stereo not drawn)	.	.	71	.	.	/
Cc1cc(C(C)(C)C)cc(S(=O)(=O)Nc2cccc(C(=O)O)c2)c1C	.	.	.	.	.	/
CC(C)(C)c1cc(C(=O)Nc2cccc3ccccc23)ccn1	/	/	/	.	/	/
Cc1cccc(Cn2cnc3c(nnn3Cc3ccc(F)cc3)c2=O)c1	58	.	.	.	2.5	.
Cc1cccc(NC(=S)NN2CCN(C)CC2)c1	.	.	.	.	.	/
CCOC(=O)CN(C(=O)CSc1nnc2c(n1)[nH]c1ccc(OC)cc12)c1ccc(F)cc1	.	.	.	.	.	.
COC(=O)c1ccsc1NC(=O)CN1CCN(c2ccc(F)cc2)CC1	91.4	.	90.7	.	.	.
Cn1nnc2sc3c(c2c1=O)CCCC3	.	.	.	.	.	/
SMILES	CYP2C19 inh	CYP2C19 act	CYP2C9 inhib	DAT uptake mod	CYP2C9 activ	D1 allo mod
Cc1ccc(S(=O)(=O)C2(C(=O)Nc3ccc4c(c3)OCO4)CC2)cc1	87	.	83	.	.	.
Cc1cccc(-c2cc3nc4c(c(N5CCOCC5)n3n2)CCCC4)c1	.	.	55.0	.	.	.
C=CCC1(O)C(=O)Nc2ccccc21 (stereo not drawn)	.	.	.	.	.	.
CN1C(=O)CC(N2CCN(CC(=O)N3CCCC3)CC2)C1=O (stereo not drawn)	.	.	.	.	.	.
Cc1ccc(Cl)cc1N1CCN(C(=O)C2CCN(S(=O)(=O)c3c(C)nn(C)c3C)CC2)CC1	.	.	.	.	.	.
COc1ccc(NC(=O)C=C(C)C)cc1Cl	58	.	.	.	.	-3.8
Cc1ccc2nsnc2c1S(=O)(=O)NCc1ccc2c(c1)OCO2	/	/	/	.	/	.
CN1CCc2c(sc3c2C(=O)NC(c2ccco2)N3)C1 (stereo not drawn)	.	.	.	.	.	.
O=C(Nc1ccccc1C(=O)NCCc1ccccc1)c1ccco1	54	.	71	.	.	/
COc1ccccc1C(=O)NCCn1ccc2ccccc21	88	.	.	.	.	.
Cc1cc(NCCCN(C)C)n2nc(-c3cccs3)cc2n1	/	/	/	.	/	/
O=C(C1CCC(CNS(=O)(=O)c2cccc3nsnc23)CC1)N1CC=C(c2ccccc2)CC1 (stereo not drawn)	87	.	71	.	.	/
O=C(COC(=O)c1ccccc1C(=O)c1ccc(Cl)c([N+](=O)[O-])c1)NC1CCCCCC1	.	.	.	.	.	/
COc1ccc(C(=O)NCCn2ccc3ccccc32)cc1OC	.	.	.	.	.	.
CCC(=O)Nn1cnc2c(c1=O)C1(CCCCC1)Cc1ccccc1-2	.	.	.	.	.	/
CCn1c(=O)c(-[n+]2ccccc2)c(O)c2ccccc21	.	.	.	.	.	.
Cc1ccc(Cl)cc1N1CCN(C(=O)CN(C2CCCCC2)S(C)(=O)=O)CC1	/	/	/	.	/	/
Cc1occc1C(=O)NC1CCCc2ccccc21 (stereo not drawn)	70.9	.	.	.	.	.
CCC(C)n1nccc1NC(=O)C(C)OC(=O)c1cc2ccccc2[nH]1 (stereo not drawn)	97	.	.	.	.	.
CC(C)C(c1nnnn1C1CCCC1)N1CCCc2ccccc21 (stereo not drawn)	/	/	/	.	/	.
CC(C)[C@H](CO)Nc1nc(Nc2ccc(Cl)c(C(=O)O)c2)c2ncn(C(C)C)c2n1	/	/	/	.	/	/
COc1ccc2oc(=O)c(C(=O)N3CCN(C45CC6CC(CC(C6)C4)C5)CC3)cc2c1	/	/	/	/	/	.
O=C(NCc1ccccc1)c1ccc(COCC(F)(F)F)o1	85.2	.	.	.	.	.
COc1ccc(C(=O)NCC(C)CN(C)C)cc1 (stereo not drawn)	.	.	.	.	.	.
c1cn(CC2(Cn3ccnc3)COC2)cn1	.	.	.	.	.	.
SMILES	CYP2C19 inh	CYP2C19 act	CYP2C9 inhib	DAT uptake mod	CYP2C9 activ	D1 allo mod
Cc1c(C(=O)N2CCCCC2)sc(N)c1C#N	.	.	.	.	.	.
O=S(=O)(c1ccc(Cl)s1)N1CCc2ccccc2C1	67	.	.	.	.	/
O=S(=O)(Nc1cccnc1)c1ccc(Cl)cc1	85.0	.	84.7	.	.	/
CCOC(=O)NC(CC(=O)O)c1ccc(OC)cc1 (stereo not drawn)	.	.	.	.	.	.
O=P(CCC(F)(F)F)(CCC(F)(F)F)CCC(F)(F)F	.	.	.	.	.	/
COc1cc(C(=O)N2CCN(C(=O)c3ccco3)CC2)cc(OC)c1OC	.	.	.	.	.	.

Screening results: PubChem, several laboratories
